# Assay results taken from PubChem BioAssay (EPA / NIEHS).
# Inconclusive results are not listed. Activity calls are given as the source filed them. How the source made its calls: active means hit-call score of the fitted dose curve at least 0.9, where 1 is the maximum; inconclusive means response in the unintended direction; inactive means score below 0.9.
# Experiments:
# [1] = TOX21_p53_BLA_p2_viability: Viability Assessment in the Tox21 HCT-116 p53 Agonism Beta-lactamase Assay, Phase 2 (AID 2283591);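 further: compound exposure lasted 16 h at 37 °C; actives lower the ATP signal meaning cytotoxicity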
# In short: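 Cytotoxicity readout: CellTiter-Glo ATP luminescence, 30 min at room temperature, after the beta-lactamase read. Cells were HCT116 exposed 16 h at 37C to compounds pin-transferred at 217-fold dilution from DMSO stocks.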
# [2] = target: Cellular tumor antigen p53 (Homo sapiens) (UniProt P04637); test: TOX21_p53_BLA_p2_ratio: Tox21 HCT-116 p53 Agonism Beta-lactamase Assay, Ratio, Phase 2 (AID 2283592)
# Chain of Cellular tumor antigen p53 (Homo sapiens) (P04637 whole entry, looked up): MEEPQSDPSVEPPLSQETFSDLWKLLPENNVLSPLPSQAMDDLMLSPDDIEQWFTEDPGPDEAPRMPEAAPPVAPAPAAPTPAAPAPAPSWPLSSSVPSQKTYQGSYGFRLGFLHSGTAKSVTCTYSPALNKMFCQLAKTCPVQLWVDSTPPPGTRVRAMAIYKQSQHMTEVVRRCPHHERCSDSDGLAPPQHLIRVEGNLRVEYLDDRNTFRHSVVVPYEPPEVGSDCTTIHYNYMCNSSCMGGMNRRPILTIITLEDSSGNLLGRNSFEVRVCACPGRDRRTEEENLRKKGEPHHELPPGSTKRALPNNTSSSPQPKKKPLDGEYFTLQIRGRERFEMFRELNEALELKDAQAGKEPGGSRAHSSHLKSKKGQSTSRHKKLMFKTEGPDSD
# In short: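 In this cell-based reporter format, HCT116 cells were dosed with chemicals delivered from DMSO by 217-fold dilution and incubated 16 h at 37C. Emission at 460 and 530 nm after 2 h CCF4-AM loading provided the ratio, fitted upward versus DMSO.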
# [3] = TOX21_p53_BLA_p3_viability: Viability Assessment in the Tox21 HCT-116 p53 Agonism Beta-lactamase Assay, Phase 3 (AID 2283593);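 further: cells exposed to compound for 16 h before reading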
# In short: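 Cellular ATP was quantified by CellTiter-Glo luminescence, read after 30 min at room temperature. Beforehand, HCT116 cells (4000/well) received compound 5 h post-seeding, 217-fold diluted from DMSO, then incubated 16 h at 37C.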
# [4] = target: Cellular tumor antigen p53 (Homo sapiens) (UniProt P04637); test: TOX21_p53_BLA_p3_ratio: Tox21 HCT-116 p53 Agonism Beta-lactamase Assay, Ratio, Phase 3 (AID 2283596)
# In short: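 HCT116 p53-bla cells (4000/well) given compound in DMSO (217-fold dilution) after 5 h, incubated 16 h at 37C. CCF4-AM substrate 2 h at room temperature; 460/530 nm emission ratio, gain fitted against DMSO.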
# [5] = target: Cellular tumor antigen p53 (Homo sapiens) (UniProt P04637); test: TOX21_p53_BLA_p5_ratio: Tox21 HCT-116 p53 Agonism Beta-lactamase Assay, Ratio, Phase 5 (AID 2283599)
# In short: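 Beta-lactamase reporter ratio (blue 460 nm over green 530 nm, 405 nm excitation) after 2 h CCF4-AM loading, in HCT-116 cells exposed 16 h at 37 C to compounds pinned at 217-fold dilution. Increases relative to DMSO baseline scored.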
# [6] = target: Cellular tumor antigen p53 (Homo sapiens) (UniProt P04637); test: TOX21_p53_BLA_p4_ratio: Tox21 HCT-116 p53 Agonism Beta-lactamase Assay, Ratio, Phase 4 (AID 2283601)
# In short: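 Signal is the blue/green (460nm/530nm) ratio of cleaved versus uncleaved CCF4-AM substrate, read after 2 h substrate loading. Cells were HCT116 carrying the p53-responsive beta-lactamase reporter, dosed 16 h at 37C, 5% CO2; CellTiter-Glo measured in parallel.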
# [7] = TOX21_p53_BLA_p5_viability: Viability Assessment in the Tox21 HCT-116 p53 Agonism Beta-lactamase Assay, Phase 5 (AID 2283600)
# In short: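 Compounds, pinned from DMSO at 217-fold dilution, were left on the cells for 16 h. The viability endpoint was ATP content measured by CellTiter-Glo luminescence, where falling signal reflects cytotoxicity.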
compound,measurement,setting,value
O=c1[nH]oc2c1CCNC2,outcome,[1],inactive
same,outcome,[2],inactive
same,outcome,[3],inactive
same,outcome,[4],inactive
same,outcome,[5],inactive
same,outcome,[6],inactive
C=CCc1cc(OC)c2c(c1)OCO2,outcome,[1],inactive
same,outcome,[2],inactive
same,outcome,[3],inactive
same,outcome,[4],inactive
same,outcome,[5],inactive
same,outcome,[6],inactive
Oc1ccc(C(=C(Cl)Cl)c2ccc(O)cc2)cc1,outcome,[1],inactive
same,AC50,[2],41.2 µM (active)
same,outcome,[3],inactive
same,outcome,[4],inactive
same,outcome,[5],inactive
same,AC50,[6],72.4 µM (active)
CN1C(=O)NC(=O)C(C)(C2=CCCCC2)C1=O (stereo not drawn),outcome,[1],inactive
same,outcome,[2],inactive
same,outcome,[3],inactive
same,outcome,[4],inactive
same,outcome,[5],inactive
same,outcome,[7],inactive
same,outcome,[6],inactive
C=CCC1(C(C)CCC)C(=O)N=C(S)NC1=O (stereo not drawn),outcome,[1],inactive
same,outcome,[2],inactive
same,outcome,[3],inactive
same,outcome,[4],inactive
same,outcome,[5],inactive
same,outcome,[6],inactive
CCCCCCCCCCCCCC[P+](CCCCCC)(CCCCCC)CCCCCC (tested in a mixture with another compound),AC50,[1],11.7 µM (active)
same,AC50,[2],21.4 µM (active)
same,AC50,[3],24.1 µM (active)
same,AC50,[4],33.5 µM (active)
same,AC50,[5],46.8 µM (active)
same,AC50,[7],15.2 µM (active)
same,outcome,[6],inactive
